Data published in PubChem BioAssay.
For some of these results: Results with a measured potency or affinity are listed apart. The source made the active and inactive calls.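 The calls were made as follows, unless noted: active = calcium signal rise above buffer-control mean plus 5 SD in both duplicates, and also a hit in the primary screen; inactive = the rest.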

How the values were obtained:
[1] = system: TRPC4 beta (transient receptor potential cation channel C4), mouse; experiment: activators of mouse TRPC4 channel, confirmation, cell-based, Fluo4 calcium, HEK293 TRPC4beta/mu-opioid, duplicates, 10 µM (AID 2426;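 active = fluorescence ratio normalized to control raised more than 50% in primary screen plus both repeat runs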;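 as to activation: percent rise of integrated ratio over buffer wells lacking compound which define 0%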); conditions: Fluo4 calcium fluorescence, at 10 µM; active compounds read high
[2] = system: transient receptor potential cation channel C4 beta (TRPC4), mouse; experiment: activators of mouse TRPC4 channel, confirmation, cell-based, second round, Fluo4, HEK293 TRPC4beta/mu-opioid, 1 µM (AID 2461;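 active = primary screen active and over 50% activation in each of two duplicate runs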); conditions: Fluo4 calcium fluorescence, at 1 µM; active compounds read high
[3] = system: TRPC4 (transient receptor potential cation channel C4 beta), mouse; experiment: positive allosteric modulators of mouse TRPC4, confirmation, cell-based, second round, Fluo-4, HEK293 TRPC4beta/mu-opioid, 1 µM (AID 2554;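 active = primary screen hit whose fluorescence ratio, in both repeats, exceeds the weak agonist control mean by 3 SD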); conditions: DAMGO EC20, Fluo-4 calcium flux, at 1 µM; active compounds read high
[4] = system: TRPC4 beta (transient receptor potential cation channel C4), mouse; experiment: positive allosteric modulators of mouse TRPC4, confirmation, cell-based, Fluo-4, HEK293 TRPC4beta/mu-opioid (AID 2555;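 active = primary screen hit whose calcium fluorescence ratio, in both repeats, exceeds the weak agonist control mean by 3 SD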); conditions: DAMGO EC20, Fluo-4 calcium flux, at 10 µM; active compounds read high
[5] = biological target: Short transient receptor potential channel 4 (Mus musculus) (UniProt Q9QUQ5); experiment: inhibitors of mouse TRPC4 channel, confirmation, cell-based, Fluo4, HEK293 TRPC4beta/mu-opioid (AID 2636;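 active = calcium signal cut by more than 3 SD below the full-agonist control yet still positive, in both repeats and the earlier primary screen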); conditions: DAMGO, Fluo4 calcium flux, at 10 µM; active compounds read high
Short transient receptor potential channel 4 (Mus musculus), sequence (Q9QUQ5 whole entry, looked up): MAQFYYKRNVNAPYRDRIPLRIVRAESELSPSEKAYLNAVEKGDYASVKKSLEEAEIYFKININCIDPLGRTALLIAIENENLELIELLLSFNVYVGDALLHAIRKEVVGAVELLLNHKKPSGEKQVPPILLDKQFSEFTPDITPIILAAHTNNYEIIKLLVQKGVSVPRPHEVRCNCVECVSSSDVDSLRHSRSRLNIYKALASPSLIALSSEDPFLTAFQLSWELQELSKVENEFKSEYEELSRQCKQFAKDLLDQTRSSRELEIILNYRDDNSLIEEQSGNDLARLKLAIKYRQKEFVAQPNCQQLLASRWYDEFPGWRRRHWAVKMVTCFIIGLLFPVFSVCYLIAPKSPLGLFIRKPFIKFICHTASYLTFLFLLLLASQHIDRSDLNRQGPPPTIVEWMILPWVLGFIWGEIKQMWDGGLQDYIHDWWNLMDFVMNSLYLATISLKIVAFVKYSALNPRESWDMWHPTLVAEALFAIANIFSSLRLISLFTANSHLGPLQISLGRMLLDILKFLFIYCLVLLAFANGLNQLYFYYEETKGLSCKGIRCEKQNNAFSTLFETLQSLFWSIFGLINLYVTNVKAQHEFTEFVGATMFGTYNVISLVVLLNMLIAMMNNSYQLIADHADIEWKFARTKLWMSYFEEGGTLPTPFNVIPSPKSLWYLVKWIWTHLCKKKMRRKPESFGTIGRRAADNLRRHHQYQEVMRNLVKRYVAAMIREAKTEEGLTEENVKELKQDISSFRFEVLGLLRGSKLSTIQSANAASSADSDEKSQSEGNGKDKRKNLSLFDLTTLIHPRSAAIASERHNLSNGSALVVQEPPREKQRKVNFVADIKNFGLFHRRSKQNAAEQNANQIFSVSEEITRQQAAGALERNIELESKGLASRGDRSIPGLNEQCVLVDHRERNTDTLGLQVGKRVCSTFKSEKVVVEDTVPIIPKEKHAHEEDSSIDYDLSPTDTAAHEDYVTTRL

[6] = biological target: Short transient receptor potential channel 4 (Mus musculus) (UniProt Q9QUQ5); experiment: inhibitors of mouse TRPC4 channel, confirmation, cell-based, second round, Fluo4, HEK293 TRPC4beta/mu-opioid, 1 µM (AID 2637;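 active = calcium signal ratio cut to more than 3 SD under the fully stimulated control mean yet still positive, in both repeats and the primary screen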); conditions: Fluo4 calcium flux, DAMGO, at 1 µM; active compounds read high
[7] = biological target: Short transient receptor potential channel 4 (Mus musculus) (UniProt Q9QUQ5); experiment: TRPC4 positive allosteric modulators, dose response, cell-based, HEK293 TRPC4/mu-opioid, Fluo-4 calcium, EC20 DAMGO (AID 434941;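 active = earlier screen potentiator hit that boosts the TRPC4 ion channel at some dose, with a dose response; inactive = no potentiation, no dose response, or not a prior hit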;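 also: calcium entry triggered by an EC20 dose of DAMGO at the co-expressed mu-opioid receptor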)
[8] = biological target: Short transient receptor potential channel 4 (Mus musculus) (UniProt Q9QUQ5); experiment: mouse TRPC4 channel inhibitors, dose response, cell-based, HEK293 TRPC4/mu-opioid, Fluo-4 calcium (AID 434942;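 active = primary screen inhibitor hit that blocks the TRPC4 channel at some tested dose, yielding a dose curve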)
[9] = biological target: Short transient receptor potential channel 6 (Mus musculus) (UniProt Q61143); experiment: inhibition of mouse TRPC6 channel, confirmation, selectivity assay for TRPC4 inhibitor project, cell-based, HEK293, membrane potential dye, duplicate (AID 434948;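 active = active in primary screen and both duplicates, each dropping signal beyond three positive-control SD with fluorescence still positive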); conditions: HEK293 TRPC6, membrane potential dye fluorescence, at 10 µM, stimulated with maximal-effect acetylcholine; active compounds read high
Short transient receptor potential channel 6 (Mus musculus), sequence (Q61143 whole entry, looked up): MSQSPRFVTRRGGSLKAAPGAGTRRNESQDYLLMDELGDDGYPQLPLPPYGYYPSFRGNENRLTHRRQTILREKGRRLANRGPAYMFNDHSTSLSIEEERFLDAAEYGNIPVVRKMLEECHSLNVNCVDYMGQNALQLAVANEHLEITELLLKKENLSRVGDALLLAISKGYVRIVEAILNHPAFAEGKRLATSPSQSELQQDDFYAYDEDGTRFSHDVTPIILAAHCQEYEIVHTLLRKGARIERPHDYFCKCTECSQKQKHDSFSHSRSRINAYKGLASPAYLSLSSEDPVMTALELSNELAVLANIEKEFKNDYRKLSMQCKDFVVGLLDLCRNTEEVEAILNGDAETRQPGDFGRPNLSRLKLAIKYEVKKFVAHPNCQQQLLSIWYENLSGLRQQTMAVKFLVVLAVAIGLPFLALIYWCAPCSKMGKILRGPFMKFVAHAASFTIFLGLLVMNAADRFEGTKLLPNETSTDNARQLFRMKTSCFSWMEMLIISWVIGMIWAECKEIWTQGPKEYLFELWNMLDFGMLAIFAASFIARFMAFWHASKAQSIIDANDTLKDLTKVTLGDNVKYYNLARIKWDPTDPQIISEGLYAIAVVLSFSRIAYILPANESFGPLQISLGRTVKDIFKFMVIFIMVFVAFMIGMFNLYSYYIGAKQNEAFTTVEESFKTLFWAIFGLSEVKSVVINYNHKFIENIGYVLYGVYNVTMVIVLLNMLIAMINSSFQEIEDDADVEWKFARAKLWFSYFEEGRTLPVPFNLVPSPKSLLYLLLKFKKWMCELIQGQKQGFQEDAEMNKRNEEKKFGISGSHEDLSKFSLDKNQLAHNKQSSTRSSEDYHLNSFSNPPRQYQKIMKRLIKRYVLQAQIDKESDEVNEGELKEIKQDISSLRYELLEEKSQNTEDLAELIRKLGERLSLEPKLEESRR

[10] = biological target: Short transient receptor potential channel 6 (Mus musculus) (UniProt Q61143); experiment: activation of mouse TRPC6 channel, confirmation, selectivity assay for TRPC4 activator project, cell-based, HEK293, membrane potential dye, duplicate (AID 434950;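 active = membrane potential signal rise above negative control mean plus 3 SD in both duplicates, also active in the earlier TRPC4 screen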;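 as to activation: 0% = buffer only wells and 100% = acetylcholine maximal-effect wells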); conditions: HEK293 TRPC6, membrane potential fluorescence, at 10 µM; active compounds read high
[11] = biological target: Short transient receptor potential channel 6 (Mus musculus) (UniProt Q61143); experiment: TRPC6 potentiation by TRPC4 potentiator hits, confirmation, selectivity assay for TRPC4 potentiator project, HEK293 cells, membrane potential dye, duplicate (AID 434952;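 active = compound raising the membrane signal above positive-control mean plus 3 SD in both repeats, and a primary screen hit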); conditions: HEK293 TRPC6, membrane potential dye fluorescence, at 10 µM, maximal acetylcholine added after compound; active compounds read high
[12] = biological target: Short transient receptor potential channel 4 (Mus musculus) (UniProt Q9QUQ5); experiment: calcium flux activators in TRPC4/5HT1a cells, counter-screen for TRPC4 activator project, cell-based, second counter screen, HEK293 TRPC4/5HT1a, Fluo-4 (AID 434977); conditions: Fluo-4 calcium flux, at 10 µM; active compounds read high;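 as to activation: plate controls were assay buffer for no effect and maximal serotonin response for full effect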
[13] = calcium flux inhibitors in TRPC4/5HT1a cells, confirmation, counter-screen for TRPC4 inhibitor project, cell-based, second counter screen, HEK293 TRPC4/5HT1a, Fluo-4 (AID 434978;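 active = primary screen active whose calcium signal fell more than 3 SD beyond the full-serotonin control mean in both duplicate plates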;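 as to outcome: serotonin given first at submaximal then at maximal dose after compound preincubation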); conditions: Fluo-4 calcium flux, at 10 µM, serotonin added to trigger calcium flux; active compounds read high
[14] = system: TRPC4 (mouse), co-expressed with 5HT1a in HEK293; experiment: calcium flux potentiators in TRPC4/5HT1a cells, confirmation, counter-screen for TRPC4 potentiator project, cell-based, second counter screen, HEK293 TRPC4/5HT1a, Fluo-4 (AID 434979;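 active = signal rise over 3 SD above mean of control wells given weak agonist, in both repeats and first screen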); conditions: Fluo-4 calcium flux, at 10 µM, serotonin added at its EC20 dose; active compounds read high
[15] = calcium flux activation in mu-opioid HEK293 cells, confirmation, counter-screen for TRPC4 activator project, cell-based, HEK293 mu-opioid receptor line (AID 449723;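 active = hit in primary screen, with calcium signal over 5 SD above buffer well mean in both duplicates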;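 also: counter screen cells carry the mu-opioid receptor alone and lack TRPC4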); conditions: Fluo-4 calcium fluorescence, at 10 µM; active compounds read high
[16] = calcium flux enhancement in mu-opioid HEK293 cells, confirmation, counter-screen for TRPC4 allosteric potentiator project, cell-based, HEK293 mu-opioid receptor line (AID 449724;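 active = calcium signal rise more than 3 SD above the low-dose agonist control mean, in both duplicate plates and the primary screen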); conditions: Fluo-4 calcium flux, at 10 µM, compound added before EC20 DAMGO stimulus; active compounds read high
[17] = thallium flux activation in parental CHO cells, counter-screen for KCNQ1 potentiator project (AID 493006;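 active = duplicate-averaged activation above buffer control mean plus 5 SD of those controls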;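 also: fluorescence ratio of max minus min over baseline after K+ and Tl+ depolarization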); conditions: parental CHO-K1 cells, FluxOR thallium flux, at 10 µM; active compounds read high
[18] = biological target: Potassium voltage-gated channel subfamily KQT member 1 (Homo sapiens) (UniProt P51787); experiment: KCNQ1 potassium channel potentiators, confirmation, FluxOR thallium flux, CHO cells, duplicates (AID 493007;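 active = potentiation averaged over duplicate wells exceeding buffer-only control mean by more than 3 SD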;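 also: 0% = buffer-only wells and 100% = R-L3 activator control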); conditions: KCNQ1 cell line, FluxOR thallium flux fluorescence, at 10 µM; active compounds read high, % of reference activator effect, buffer zero
Potassium voltage-gated channel subfamily KQT member 1 (Homo sapiens), sequence (P51787 whole entry, looked up): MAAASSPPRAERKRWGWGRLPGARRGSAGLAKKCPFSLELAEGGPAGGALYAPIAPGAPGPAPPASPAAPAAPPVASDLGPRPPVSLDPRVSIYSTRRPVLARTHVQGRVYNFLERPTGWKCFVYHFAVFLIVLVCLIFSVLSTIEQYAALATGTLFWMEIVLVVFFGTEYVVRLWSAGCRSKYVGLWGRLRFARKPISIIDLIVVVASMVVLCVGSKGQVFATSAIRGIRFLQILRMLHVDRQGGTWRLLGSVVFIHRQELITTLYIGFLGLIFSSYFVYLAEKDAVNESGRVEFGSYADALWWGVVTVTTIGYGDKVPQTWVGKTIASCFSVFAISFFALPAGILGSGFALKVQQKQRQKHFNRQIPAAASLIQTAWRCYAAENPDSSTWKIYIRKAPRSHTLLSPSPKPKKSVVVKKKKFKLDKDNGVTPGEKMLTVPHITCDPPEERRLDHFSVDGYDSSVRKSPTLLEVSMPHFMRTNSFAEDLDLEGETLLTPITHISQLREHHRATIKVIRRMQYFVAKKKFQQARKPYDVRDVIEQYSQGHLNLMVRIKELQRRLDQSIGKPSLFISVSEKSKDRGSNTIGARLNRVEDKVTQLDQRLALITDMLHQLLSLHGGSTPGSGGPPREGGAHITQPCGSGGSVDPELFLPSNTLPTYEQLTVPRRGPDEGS

[19] = biological target: Potassium voltage-gated channel subfamily KQT member 2 (Rattus norvegicus) (UniProt O88943); experiment: rat KCNQ2 channel potentiation, selectivity assay for KCNQ1 potentiator project, KCNQ2-CHO-K1 cells (AID 493009;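 active = mean duplicate potentiation above the buffer control mean plus 5 SD of buffer wells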;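 also: assay conditions were tuned for KCNQ1 rather than KCNQ2 modulators; signal is max minus min fluorescence divided by baseline after thallium stimulus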); conditions: FluxOR thallium flux fluorescence, at 10 µM; active compounds read high, scaled: buffer 0, activator control 100
Potassium voltage-gated channel subfamily KQT member 2 (Rattus norvegicus), sequence (O88943 whole entry, looked up): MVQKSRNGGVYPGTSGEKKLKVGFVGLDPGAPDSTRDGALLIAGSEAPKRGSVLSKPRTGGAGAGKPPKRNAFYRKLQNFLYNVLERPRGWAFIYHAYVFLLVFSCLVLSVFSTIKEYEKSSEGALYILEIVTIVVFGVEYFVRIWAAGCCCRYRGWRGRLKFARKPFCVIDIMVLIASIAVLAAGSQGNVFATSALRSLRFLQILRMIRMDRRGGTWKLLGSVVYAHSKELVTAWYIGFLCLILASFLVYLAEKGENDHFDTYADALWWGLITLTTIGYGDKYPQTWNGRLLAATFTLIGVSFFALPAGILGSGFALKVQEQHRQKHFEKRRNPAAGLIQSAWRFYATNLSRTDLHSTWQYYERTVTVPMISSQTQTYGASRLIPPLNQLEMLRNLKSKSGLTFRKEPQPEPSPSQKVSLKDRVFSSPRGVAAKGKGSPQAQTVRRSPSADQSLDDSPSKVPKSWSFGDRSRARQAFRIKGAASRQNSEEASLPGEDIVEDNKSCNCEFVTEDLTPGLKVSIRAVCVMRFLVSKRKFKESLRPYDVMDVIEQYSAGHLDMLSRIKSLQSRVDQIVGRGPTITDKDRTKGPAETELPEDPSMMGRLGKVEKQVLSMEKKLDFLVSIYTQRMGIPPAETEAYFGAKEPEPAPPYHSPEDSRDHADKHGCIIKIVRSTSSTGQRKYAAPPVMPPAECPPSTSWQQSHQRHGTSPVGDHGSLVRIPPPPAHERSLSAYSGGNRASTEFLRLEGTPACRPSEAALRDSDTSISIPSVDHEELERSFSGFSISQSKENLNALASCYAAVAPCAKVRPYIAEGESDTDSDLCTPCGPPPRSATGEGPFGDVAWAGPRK

[20] = biological target: Potassium voltage-gated channel subfamily KQT member 1 (Homo sapiens) (UniProt P51787); experiment: KCNQ1 channel current potentiators, confirmation, orthogonal assay for KCNQ1 potentiator project, IonWorks patch clamp, KCNQ1-CHO cells (AID 493184;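 active = current rise at least 3 SD above the untreated control mean in each of two repeat wells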); conditions: automated patch clamp current, at 10 µM; active compounds read high

Cc1cccc2cc(C(c3nnnn3Cc3ccccc3)N3CCN(C)CC3)c(=O)[nH]c12 (configuration not stated)
inactive: outcome [2] | outcome [3] | outcome [4] | outcome [5] | outcome [6] | outcome [7] | outcome [8] | outcome [9] | outcome [11] | outcome [12] | outcome [13] | outcome [14] | outcome [15] | outcome [16]
active: activation [1] 118% | activation [10] 29%

O=C(N/N=C/c1cc([N+](=O)[O-])cc(Br)c1O)C12CC3CCC(CC(C3)C1)C2
inactive: outcome [2] | outcome [3] | outcome [4] | outcome [5] | outcome [6] | outcome [7] | outcome [8] | outcome [9] | outcome [11] | outcome [13] | outcome [14] | outcome [16] | outcome [20]
active: activation [1] 82% | activation [10] 28.5% | activation [12] 68.6% | activation [15] 33.8% | activation [17] 158% | potentiation [18] 43.5% | potentiation [19] 163%

COC(=O)C1=NN(C(=O)c2cccc(Br)c2)C(O)(c2ccc(Cl)cc2)C1 (configuration not stated)
active: activation [1] 121% | activation [12] 98.1% | activation [17] 575% | potentiation [18] 318% | potentiation [19] 745%
inactive: outcome [2] | outcome [3] | outcome [4] | outcome [5] | outcome [6] | outcome [7] | outcome [8] | outcome [9] | outcome [10] | outcome [11] | outcome [13] | outcome [14] | outcome [15] | outcome [16] | outcome [20]

COc1ccccc1C(=O)NNC(=S)NC(=O)c1sc2ccccc2c1Cl
inactive: outcome [1] | outcome [2] | outcome [3] | outcome [4] | outcome [5] | outcome [6] | outcome [7] | outcome [8] | outcome [9] | outcome [11] | outcome [14] | outcome [15] | outcome [16] | outcome [20]
active: activation [10] 30.5% | activation [12] 14.7% | inhibition [13] 38.3% | activation [17] 278% | potentiation [18] 150% | potentiation [19] 287%

CC(C)(C)c1ccc(C(=O)NC(=S)NNC(=O)c2cccs2)cc1
active: activation [1] 226% | activation [12] 199% | activation [15] 84.8% | activation [17] 136% | potentiation [18] 97% | potentiation [19] 188%
inactive: outcome [2] | outcome [3] | outcome [4] | outcome [5] | outcome [6] | outcome [7] | outcome [8] | outcome [9] | outcome [10] | outcome [11] | outcome [13] | outcome [14] | outcome [16] | outcome [20]

CCCC(=O)N1CCc2cc(-c3nc(N)sc3C)ccc21
inactive: outcome [2] | outcome [3] | outcome [4] | outcome [5] | outcome [6] | outcome [7] | outcome [8] | outcome [9] | outcome [10] | outcome [11] | outcome [12] | outcome [13] | outcome [14] | outcome [15] | outcome [16]
active: activation [1] 62%
